Consider one sequence from article PMC7862700, “An all-to-all approach to the identification of sequence-specific readers for epigenetic DNA modifications on cytosine”.

Common to all, as to assay: DAPPL (digital affinity profiling via proximity ligation, sequencing); 10 mM Tris-HCl pH 7.5, 50 mM NaCl, 1 mM DTT, 4% glycerol, room temperature, 30 min; GST-TFs on glutathione beads, 16-mer random dsDNA library, 0.1% formaldehyde crosslink after washing; high values mean tight binding
The target of one assay is T1, FEV (Homo sapiens, UniProt Q99581 1-238).
T1 sequence: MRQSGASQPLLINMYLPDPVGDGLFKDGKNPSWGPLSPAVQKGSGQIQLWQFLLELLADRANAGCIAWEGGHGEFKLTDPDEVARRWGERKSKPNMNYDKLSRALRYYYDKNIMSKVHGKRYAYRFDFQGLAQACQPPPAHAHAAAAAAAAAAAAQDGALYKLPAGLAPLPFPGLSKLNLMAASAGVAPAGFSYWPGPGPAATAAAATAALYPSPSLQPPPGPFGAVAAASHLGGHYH
The conditions noted are these: protein: recombinant; tags: N-terminal GST; dsDNA, one strand shown. Put shortly:
(§1)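 Binding signal is given per hexamer as its read frequency for a factor divided by its frequency in the tag-only sample. GST-fused human transcription factors were expressed in yeast, captured on glutathione beads, barcoded with DNA and pooled with that sample, then incubated with 200 nmole of a 16-mer random double-stranded DNA library in Tris/NaCl/DTT/glycerol buffer for 30 min at room temperature. The pools were then washed, crosslinked, proximity-ligated, amplified by PCR and sequenced on an Illumina NextSeq500.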

Another assay deals with ETV5 (Homo sapiens, UniProt P41161 1-510). The conditions noted are these: protein: recombinant; tags: N-terminal GST; dsDNA, one strand shown. Put shortly: as §1
Chain of ETV5 (P41161 whole entry): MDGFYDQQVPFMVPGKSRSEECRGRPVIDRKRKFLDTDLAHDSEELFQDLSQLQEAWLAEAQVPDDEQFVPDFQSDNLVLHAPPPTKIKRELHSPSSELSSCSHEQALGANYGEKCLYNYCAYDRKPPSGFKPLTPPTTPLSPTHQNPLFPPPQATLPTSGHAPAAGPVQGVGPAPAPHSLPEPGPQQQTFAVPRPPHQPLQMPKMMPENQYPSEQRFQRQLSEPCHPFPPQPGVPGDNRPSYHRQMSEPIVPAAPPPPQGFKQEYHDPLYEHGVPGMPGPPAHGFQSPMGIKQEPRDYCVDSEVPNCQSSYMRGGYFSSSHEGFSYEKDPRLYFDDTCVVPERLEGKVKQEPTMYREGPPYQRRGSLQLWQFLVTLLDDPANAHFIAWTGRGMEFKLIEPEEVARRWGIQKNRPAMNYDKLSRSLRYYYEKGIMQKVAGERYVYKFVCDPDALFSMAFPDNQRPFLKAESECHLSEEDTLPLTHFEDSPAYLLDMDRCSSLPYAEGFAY
The target of a further assay is HSF1 (Homo sapiens, UniProt Q00613 1-529). The conditions noted are these: protein: recombinant; tags: N-terminal GST; chain copies: 3; dsDNA, one strand shown. Put shortly:
as §1

In the next assay the target is T2, SPIC (Homo sapiens, UniProt Q8N5J4 1-248).
T2 sequence: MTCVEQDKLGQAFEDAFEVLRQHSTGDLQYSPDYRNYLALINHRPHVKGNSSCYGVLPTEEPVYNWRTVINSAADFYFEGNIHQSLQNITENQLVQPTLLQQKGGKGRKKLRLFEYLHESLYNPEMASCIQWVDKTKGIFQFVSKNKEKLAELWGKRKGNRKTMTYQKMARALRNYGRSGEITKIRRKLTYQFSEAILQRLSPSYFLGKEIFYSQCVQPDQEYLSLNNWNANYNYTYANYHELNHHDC
The conditions noted are these: protein: recombinant; tags: N-terminal GST; dsDNA, one strand shown. In outline: as §1

The next assay concerns the target ELF4 (Homo sapiens, UniProt Q99607 1-663). The conditions noted are these: protein: recombinant; tags: N-terminal GST; dsDNA, one strand shown. In outline:
as §1

The target in the next assay is T3, ELK4 (Homo sapiens, UniProt P28324-2 1-405).
T3 sequence: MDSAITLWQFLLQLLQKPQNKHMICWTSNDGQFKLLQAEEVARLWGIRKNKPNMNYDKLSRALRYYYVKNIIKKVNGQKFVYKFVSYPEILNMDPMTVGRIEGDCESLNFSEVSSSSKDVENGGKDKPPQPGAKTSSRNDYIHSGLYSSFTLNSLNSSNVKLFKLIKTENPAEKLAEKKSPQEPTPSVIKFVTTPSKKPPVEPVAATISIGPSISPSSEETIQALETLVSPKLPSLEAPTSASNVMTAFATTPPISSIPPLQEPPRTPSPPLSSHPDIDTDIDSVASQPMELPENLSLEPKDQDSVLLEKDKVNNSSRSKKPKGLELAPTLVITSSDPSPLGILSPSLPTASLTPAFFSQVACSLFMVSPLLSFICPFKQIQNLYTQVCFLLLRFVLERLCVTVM
The conditions noted are these: protein: recombinant; tags: N-terminal GST; dsDNA, one strand shown. Put shortly:
as §1

The next assay concerns the target T4, ETV2 (Homo sapiens, UniProt O00321 1-342).
T4 sequence: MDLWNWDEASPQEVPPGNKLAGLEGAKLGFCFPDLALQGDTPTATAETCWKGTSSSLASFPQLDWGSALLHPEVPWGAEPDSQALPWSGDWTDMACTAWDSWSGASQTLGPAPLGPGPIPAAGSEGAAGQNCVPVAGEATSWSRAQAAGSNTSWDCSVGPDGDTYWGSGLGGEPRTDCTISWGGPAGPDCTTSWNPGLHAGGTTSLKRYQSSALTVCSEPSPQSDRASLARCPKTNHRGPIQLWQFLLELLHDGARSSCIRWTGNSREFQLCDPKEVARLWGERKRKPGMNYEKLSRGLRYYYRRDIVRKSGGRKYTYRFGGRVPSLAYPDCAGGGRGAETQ
Conditions: protein: recombinant; tags: N-terminal GST; dsDNA, one strand shown. In outline:
as §1

The target of a further assay is T5, ELF3 (Homo sapiens, UniProt P78545 1-371).
T5 sequence: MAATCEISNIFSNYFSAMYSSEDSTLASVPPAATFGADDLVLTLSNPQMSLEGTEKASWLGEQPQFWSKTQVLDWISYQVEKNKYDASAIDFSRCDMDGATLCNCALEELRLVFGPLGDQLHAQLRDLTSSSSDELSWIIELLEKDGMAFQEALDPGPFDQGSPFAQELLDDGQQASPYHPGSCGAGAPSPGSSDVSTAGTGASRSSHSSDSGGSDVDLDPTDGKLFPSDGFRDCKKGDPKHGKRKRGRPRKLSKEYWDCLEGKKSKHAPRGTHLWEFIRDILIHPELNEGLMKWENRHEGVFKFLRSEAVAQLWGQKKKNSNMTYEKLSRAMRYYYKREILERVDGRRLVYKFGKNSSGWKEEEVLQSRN
The conditions noted are these: protein: recombinant; tags: N-terminal GST; dsDNA, one strand shown. In outline:
as §1

Another assay addresses CRX (Homo sapiens, UniProt O43186 1-299). Conditions: protein: recombinant; tags: N-terminal GST; dsDNA, one strand shown. Put shortly: as §1
The next assay concerns the target ETV1 (Homo sapiens, UniProt P50549 1-477). Conditions: protein: recombinant; tags: N-terminal GST; dsDNA, one strand shown. In outline: as §1
For the next assay, the target named is T6, ERF (Homo sapiens, UniProt P50548 1-548).
T6 sequence: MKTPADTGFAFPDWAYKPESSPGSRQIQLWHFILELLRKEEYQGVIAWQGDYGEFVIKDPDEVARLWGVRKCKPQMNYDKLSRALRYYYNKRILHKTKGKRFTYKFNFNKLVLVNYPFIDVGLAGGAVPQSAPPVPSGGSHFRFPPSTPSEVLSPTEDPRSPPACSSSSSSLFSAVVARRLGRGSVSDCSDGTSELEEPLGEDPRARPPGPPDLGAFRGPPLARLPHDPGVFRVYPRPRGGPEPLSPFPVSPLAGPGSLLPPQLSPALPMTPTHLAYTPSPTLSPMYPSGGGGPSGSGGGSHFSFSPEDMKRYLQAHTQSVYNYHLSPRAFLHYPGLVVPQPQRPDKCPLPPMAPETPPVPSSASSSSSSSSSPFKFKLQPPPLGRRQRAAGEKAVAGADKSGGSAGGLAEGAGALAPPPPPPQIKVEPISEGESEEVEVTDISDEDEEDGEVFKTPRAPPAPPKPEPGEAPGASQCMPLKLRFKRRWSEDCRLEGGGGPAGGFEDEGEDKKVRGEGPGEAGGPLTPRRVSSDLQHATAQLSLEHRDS
Conditions: protein: recombinant; tags: N-terminal GST; dsDNA, one strand shown. Put shortly:
as §1

The target in another assay is T7, ETV3L (Homo sapiens, UniProt Q6ZN32 1-361).
T7 sequence: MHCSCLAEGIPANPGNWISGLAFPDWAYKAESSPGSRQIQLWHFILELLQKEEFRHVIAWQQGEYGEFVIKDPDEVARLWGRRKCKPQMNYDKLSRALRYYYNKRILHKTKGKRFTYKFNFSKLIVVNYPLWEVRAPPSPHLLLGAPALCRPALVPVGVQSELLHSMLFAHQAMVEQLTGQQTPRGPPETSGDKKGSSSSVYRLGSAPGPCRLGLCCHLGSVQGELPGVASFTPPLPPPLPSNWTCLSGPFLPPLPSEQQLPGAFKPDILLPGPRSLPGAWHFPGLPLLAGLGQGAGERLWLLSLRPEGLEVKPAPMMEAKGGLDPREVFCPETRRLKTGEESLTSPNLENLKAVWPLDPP
Conditions: protein: recombinant; tags: N-terminal GST; dsDNA, one strand shown. Put shortly: as §1

A further assay addresses T8, ETS2 (Homo sapiens, UniProt P15036 1-469).
T8 sequence: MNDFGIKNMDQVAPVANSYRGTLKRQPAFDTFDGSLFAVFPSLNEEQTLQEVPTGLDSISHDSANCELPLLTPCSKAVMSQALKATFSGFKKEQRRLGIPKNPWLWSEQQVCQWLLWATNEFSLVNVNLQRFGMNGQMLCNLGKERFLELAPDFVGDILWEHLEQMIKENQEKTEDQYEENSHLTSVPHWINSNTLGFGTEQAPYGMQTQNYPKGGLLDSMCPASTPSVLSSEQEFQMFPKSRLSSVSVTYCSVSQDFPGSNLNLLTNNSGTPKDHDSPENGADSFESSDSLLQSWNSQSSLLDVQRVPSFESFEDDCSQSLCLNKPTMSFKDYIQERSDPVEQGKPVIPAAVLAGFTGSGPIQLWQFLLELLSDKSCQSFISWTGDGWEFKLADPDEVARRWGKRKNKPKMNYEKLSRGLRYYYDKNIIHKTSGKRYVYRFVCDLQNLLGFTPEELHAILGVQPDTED
Conditions: protein: recombinant; tags: N-terminal GST; dsDNA, one strand shown. In outline:
as §1

In another assay the target is T9, SPDEF (Homo sapiens, UniProt O95238 1-335).
T9 sequence: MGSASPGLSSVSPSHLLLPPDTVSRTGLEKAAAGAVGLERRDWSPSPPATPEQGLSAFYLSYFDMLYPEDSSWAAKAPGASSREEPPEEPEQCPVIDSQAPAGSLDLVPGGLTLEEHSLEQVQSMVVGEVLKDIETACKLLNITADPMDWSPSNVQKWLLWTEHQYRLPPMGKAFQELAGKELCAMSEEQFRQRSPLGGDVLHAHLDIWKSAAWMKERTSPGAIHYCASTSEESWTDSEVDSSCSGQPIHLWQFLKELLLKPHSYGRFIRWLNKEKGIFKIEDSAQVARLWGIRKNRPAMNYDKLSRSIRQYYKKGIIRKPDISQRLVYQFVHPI
Conditions: protein: recombinant; tags: N-terminal GST; dsDNA, one strand shown. In outline:
as §1

A further assay deals with T10, ETV7 (Homo sapiens, UniProt Q9Y603 1-341).
T10 sequence: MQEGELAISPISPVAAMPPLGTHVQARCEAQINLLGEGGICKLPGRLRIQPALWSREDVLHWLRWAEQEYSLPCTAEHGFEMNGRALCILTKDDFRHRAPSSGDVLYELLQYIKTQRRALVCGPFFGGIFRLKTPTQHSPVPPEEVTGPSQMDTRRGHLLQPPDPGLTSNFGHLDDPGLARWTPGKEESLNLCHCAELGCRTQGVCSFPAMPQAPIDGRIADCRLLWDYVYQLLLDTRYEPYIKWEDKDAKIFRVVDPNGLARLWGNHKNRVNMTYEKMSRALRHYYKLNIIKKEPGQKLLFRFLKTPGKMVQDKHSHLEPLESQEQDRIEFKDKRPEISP
The conditions noted are these: protein: recombinant; tags: N-terminal GST; dsDNA, one strand shown. Put shortly:
as §1

In another assay the target is T11, ELF5 (Homo sapiens, UniProt Q9UKW6-2 1-255).
T11 sequence: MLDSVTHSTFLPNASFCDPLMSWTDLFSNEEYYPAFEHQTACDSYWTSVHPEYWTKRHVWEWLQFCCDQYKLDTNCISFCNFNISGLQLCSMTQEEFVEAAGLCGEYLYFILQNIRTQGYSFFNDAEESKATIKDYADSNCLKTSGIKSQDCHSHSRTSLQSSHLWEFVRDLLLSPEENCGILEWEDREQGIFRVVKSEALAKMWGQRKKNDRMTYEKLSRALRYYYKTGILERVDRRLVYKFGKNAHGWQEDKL
Conditions: protein: recombinant; tags: N-terminal GST; dsDNA, one strand shown. In outline: as §1

The target of the next assay is T12, ETV3 (Homo sapiens, UniProt P41162-2 1-143).
T12 sequence: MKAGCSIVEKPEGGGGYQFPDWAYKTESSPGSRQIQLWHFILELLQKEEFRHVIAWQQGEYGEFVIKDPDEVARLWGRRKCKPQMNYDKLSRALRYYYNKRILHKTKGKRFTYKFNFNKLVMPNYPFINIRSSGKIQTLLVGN
The conditions noted are these: protein: recombinant; tags: N-terminal GST; dsDNA, one strand shown. In outline: as §1

The next assay concerns the target ETV6 (Homo sapiens, UniProt P41212 1-452). The conditions noted are these: protein: recombinant; tags: N-terminal GST; dsDNA, one strand shown. Put shortly:
as §1

Chain of ELF4 (Q99607 whole entry): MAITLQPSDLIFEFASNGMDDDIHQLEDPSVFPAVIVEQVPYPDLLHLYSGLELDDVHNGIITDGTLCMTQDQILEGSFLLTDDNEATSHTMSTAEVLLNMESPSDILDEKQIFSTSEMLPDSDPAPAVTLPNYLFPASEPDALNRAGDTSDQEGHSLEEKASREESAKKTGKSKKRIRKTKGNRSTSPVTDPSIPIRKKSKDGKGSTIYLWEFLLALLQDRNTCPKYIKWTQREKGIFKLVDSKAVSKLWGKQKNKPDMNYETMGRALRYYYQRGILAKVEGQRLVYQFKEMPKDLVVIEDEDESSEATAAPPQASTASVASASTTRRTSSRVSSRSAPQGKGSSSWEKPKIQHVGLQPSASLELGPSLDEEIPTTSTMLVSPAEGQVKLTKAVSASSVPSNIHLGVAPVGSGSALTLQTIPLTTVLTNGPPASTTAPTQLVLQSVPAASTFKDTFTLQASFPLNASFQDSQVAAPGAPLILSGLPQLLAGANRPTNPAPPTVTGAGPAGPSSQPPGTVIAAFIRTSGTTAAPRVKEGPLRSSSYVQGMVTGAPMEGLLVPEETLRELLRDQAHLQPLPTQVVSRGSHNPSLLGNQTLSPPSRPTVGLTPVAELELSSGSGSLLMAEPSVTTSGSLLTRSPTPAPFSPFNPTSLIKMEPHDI
Chain of ETV1 (P50549 whole entry): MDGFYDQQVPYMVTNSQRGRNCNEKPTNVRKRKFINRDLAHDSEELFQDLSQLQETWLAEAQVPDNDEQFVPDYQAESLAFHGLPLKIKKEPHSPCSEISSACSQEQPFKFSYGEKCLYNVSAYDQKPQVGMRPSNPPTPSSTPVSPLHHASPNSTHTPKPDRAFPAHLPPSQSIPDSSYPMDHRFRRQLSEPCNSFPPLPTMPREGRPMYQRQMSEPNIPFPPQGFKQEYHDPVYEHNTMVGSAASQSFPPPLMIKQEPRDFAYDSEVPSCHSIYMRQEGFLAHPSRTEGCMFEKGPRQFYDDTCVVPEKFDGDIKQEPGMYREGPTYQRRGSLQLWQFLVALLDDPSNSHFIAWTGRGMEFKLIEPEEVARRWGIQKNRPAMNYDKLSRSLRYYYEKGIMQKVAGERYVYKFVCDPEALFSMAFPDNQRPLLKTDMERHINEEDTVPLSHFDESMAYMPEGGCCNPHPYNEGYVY
Chain of ETV6 (P41212 whole entry): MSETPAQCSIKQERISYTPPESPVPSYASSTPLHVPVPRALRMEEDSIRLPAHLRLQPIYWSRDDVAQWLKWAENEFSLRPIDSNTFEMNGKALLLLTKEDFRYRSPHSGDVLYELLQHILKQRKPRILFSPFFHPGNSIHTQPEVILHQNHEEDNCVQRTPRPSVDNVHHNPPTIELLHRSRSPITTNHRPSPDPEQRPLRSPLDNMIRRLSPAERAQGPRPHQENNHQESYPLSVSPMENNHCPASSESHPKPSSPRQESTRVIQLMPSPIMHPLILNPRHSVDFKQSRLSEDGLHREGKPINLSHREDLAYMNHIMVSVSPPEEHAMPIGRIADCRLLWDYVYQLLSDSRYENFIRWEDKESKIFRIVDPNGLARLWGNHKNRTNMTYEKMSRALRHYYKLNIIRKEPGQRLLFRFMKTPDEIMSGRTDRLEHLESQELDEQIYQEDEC
Chain of HSF1 (Q00613 whole entry): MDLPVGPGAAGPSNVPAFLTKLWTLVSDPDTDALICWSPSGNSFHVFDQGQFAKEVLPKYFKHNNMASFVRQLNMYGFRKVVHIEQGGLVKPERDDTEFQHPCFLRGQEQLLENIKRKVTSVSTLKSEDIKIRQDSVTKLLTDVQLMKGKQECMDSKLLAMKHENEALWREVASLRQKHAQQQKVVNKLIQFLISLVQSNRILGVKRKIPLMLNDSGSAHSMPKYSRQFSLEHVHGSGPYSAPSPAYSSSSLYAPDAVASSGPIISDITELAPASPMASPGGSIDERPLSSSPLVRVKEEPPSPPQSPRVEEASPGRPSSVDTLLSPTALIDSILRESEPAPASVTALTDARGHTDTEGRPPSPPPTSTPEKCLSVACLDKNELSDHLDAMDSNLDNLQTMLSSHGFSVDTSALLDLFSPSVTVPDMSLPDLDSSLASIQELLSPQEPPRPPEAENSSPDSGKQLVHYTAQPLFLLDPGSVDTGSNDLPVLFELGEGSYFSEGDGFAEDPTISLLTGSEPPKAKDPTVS
Chain of CRX (O43186 whole entry): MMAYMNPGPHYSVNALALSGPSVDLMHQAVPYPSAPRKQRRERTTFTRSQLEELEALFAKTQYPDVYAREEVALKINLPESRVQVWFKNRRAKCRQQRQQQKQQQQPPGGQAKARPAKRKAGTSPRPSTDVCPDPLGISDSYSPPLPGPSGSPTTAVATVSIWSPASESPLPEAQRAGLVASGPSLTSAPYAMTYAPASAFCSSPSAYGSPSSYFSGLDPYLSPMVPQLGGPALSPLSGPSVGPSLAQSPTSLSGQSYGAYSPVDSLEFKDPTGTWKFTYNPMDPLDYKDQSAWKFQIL

For TACCTT, the binding signal in the assay with FEV was 1.34 fold enrichment (6-mer frequency, TF over GST control); with ETV5, 1.4 fold enrichment (6-mer frequency, TF over GST control); in the assay with HSF1 it was 1.3 fold enrichment (6-mer frequency, TF over GST control); with SPIC, 1.3 fold enrichment (6-mer frequency, TF over GST control); with ELF4 it was 1.38 fold enrichment (6-mer frequency, TF over GST control); in the assay with ELK4, 1.46 fold enrichment (6-mer frequency, TF over GST control). Besides, the binding signal in the assay with ETV2 is 1.6 fold enrichment (6-mer frequency, TF over GST control); in the assay with ELF3 it was 1.31 fold enrichment (6-mer frequency, TF over GST control); with CRX, 1.55 fold enrichment (6-mer frequency, TF over GST control); in the assay with ETV1, 1.5 fold enrichment (6-mer frequency, TF over GST control); in the assay with ERF, 1.51 fold enrichment (6-mer frequency, TF over GST control); in the assay with ETV3L, 1.34 fold enrichment (6-mer frequency, TF over GST control). Further, the binding signal was 1.44 fold enrichment (6-mer frequency, TF over GST control) with ETS2; 1.39 fold enrichment (6-mer frequency, TF over GST control) with SPDEF; 1.37 fold enrichment (6-mer frequency, TF over GST control) with ETV7; 1.49 fold enrichment (6-mer frequency, TF over GST control) in the assay with ELF5; 1.29 fold enrichment (6-mer frequency, TF over GST control) with ETV3; 1.5 fold enrichment (6-mer frequency, TF over GST control) with ETV6.
